Test results published in PubChem BioAssay AID1159506 (National Center for Advancing Translational Sciences (NCATS), 2015).
The full ranking holds about 59,000 sequences; the median of the read-out is about -0.00055, and the lowest 2% start at about -2. Many of the other results were omitted from the sample, so the lowest values are more common in it than they were.

Assay: Identification of proteins required for the processing of the EWS-FLI1 nascent transcript;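 further: robust z of luciferase light less the median z of siRNAs with the same seed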
Details: TC32 Ewing sarcoma NR0B1-luc vs CMV-luc (EWS-FLI1 target promoter against control promoter), 48 h; screened at 20 nM (by protocol)
Summary of the method: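 Genome-wide siRNA screen (Ambion v4.1, three siRNAs per gene, 20 nM final, RNAiMax) in Ewing sarcoma TC32 cells carrying NR0B1-promoter or CMV-promoter luciferase; OneGlo luciferase read 48 h post-transfection. Data normalized, z-score-MAD transformed and seed-adjusted.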

Sequence | seed-corrected z-score
UGAAAGCGCAGAUCUGUCU against HIST1H3G | -0.148
UUAAUCUUCAUCGUAAUAG against ZPLD1 | -0.649
AAAUAUAUCUCUUGGAUCU against LRRC75A-AS1 | 0.788
UAUCGAACCAACCAGCAUC against MFSD4A | 1.1
UUCAGUUCGUAAUCUCUCU against FLOT1 | 0.706
UCAUGUAAAACUCUCGGCC against PARS2 | -0.0062
UUGCGACUCAUGAAAUGGG against INO80 | 0.511
AAACGAUCAUGGUCUCUGC against COPA | -3.42
UCUCUGCUCAAUGUUUUCU against LBH | -2.25
UUCUUUCCGAUGAUACUGC against PCBP2 | -3.36
UACUUAUCUCUGUCUGUUU against UBE2D3 | -1.14
AAAUCGACUACUGAGAACC against CUL9 | 0.396
UUGGUAUCAUCUUCUGUAG against PLXDC2 | -0.075
AUGGUGUCAAGAAUAAGGC against ROPN1L | 1.14
UUCCUUACCAUCAGGCAAG against DAP3 | 0.589
UUGUCUAAUGGUAAAGUGC against LDB2 | -0.144
UACAAGAUUAUAGGCGGUC against TRAPPC11 | 0.0691
UAGUUGUCCUGGUCGGAGC against LY6E | -2.61
UAGCCUAGGAGAUACAUCG against COPB2 | -3.63
UUAGCUCCAAGUCUUGCAG against HDLBP | 0.263
UCUGGGAAAACAUGGUUGU against DUBR | -1.17
UGAGGACAAAGAAUCUUCC against MRPS18B | 0.518
UGCUGAACUAGGGAAGUGC against MAGIX | -0.0881

Sequence | seed-corrected z-score
UACAAGCCCAGUUGAGAUC against DSTNP4 | -0.547
UGGUUAUUAAUGGUGCACC against ELF2 | -2.8
AUCAGUACUAAAAUAUCGG against ATG2B | 0.25
UCUGAGUCCUCUGUAACCU against MZF1 | -2.17
UUCGUUGUCUCGAAGGGCU against TRAPPC2L | -2.92
UCAAUUCCCAGGGUAAAGG against PIGN | -2.84
UACUGAGAUAGUCAAAUUC against CYB5D1 | -0.0466
AUGGAUUCUUCAAUCGUCC against SMARCAD1 | 0.8
UUUAGAUCUAGAAUUACAC against SPESP1 | -0.539
UGUAUUCCAACCUACAAAC against HGSNAT | -0.666
UGUGAUGUUAGCAAUCUUC against TAS2R41 | -0.517
UUAACGUCCACCACCAGAG against TYMP | -0.582
UUAGCAUGCAAAAUCGCCC against CWC22 | -3.73
ACAGGAGCCACCCUAAAAG against WDR86 | 0.75
UCUACUAUCGGCUUAUAGC against 11-Sep | -0.114
UUCCUUAGCACCAUUGAUG against MMADHC | 1.09
UUUGCAUCGUGGUAUUUCC against CTCFL | 0.259
UUCGAUUGAAAGAAGGCCU against MYOZ1 | -0.336
UCAUGGUCCGAAGCUGGUG against LHX2 | -2.03
UCUGCUGAUAGCAAUGGGC against ZNF512B | -2.13
UUCAAUUCCAGCAACAUAA against CLDND1 | -0.35
AAUCUUAAAUUUUCCGAGC against RGS7 | -0.282
UCUUGUGCUAAAUCCCUGC against BRINP3 | -0.668

Sequence | seed-corrected z-score
ACAUAUACUGGUAACACUG against SH3GLB1 | -0.404
AACUCUAUUCAUGAGCUCG against ANGPTL5 | 0.0468
UCACUUCCUAUUCCCAUGG against PALM3 | -1.4
AAGAGAUCCAGCUUCCUGC against SPEG | -0.187
UUAGAGUUUGCGAAGCAGG against PSG11 | 0.96
UGAACGUCCCGUCUGAGUG against SCT | -0.424
UUGAGUAAGAACUUUAUCC against SMAD1 | -2.45
UCUGGUUCCUCGGCGAAGU against PRSS53 | -2.84
AAAUAGUUCUCAGUCAUUC against RBM38 | 0.473
ACCUUGACCAGAAAGCUGC against C20orf27 | -0.672
ACUGUUAUUCUUACGCUGG against CUL3 | -0.643
ACAUGGCUGAUUAAUGUGG against ZNF890P | -0.143
UCAGGGUGCAGCAUGAAUC against LOC338667 | 0.765
UCAUUGUUGAUUUGGUCUC against 3-Sep | 1.43
UUACCUGCAGAAACCUUCU against MUC1 | -2.32
UGACUUCACAUGGACUACG against IDH3B | -2.07
UUUCAAUCUUGUCUGAGGC against COX11 | -0.764
AUCCAUCAAAGCGAUAUUC against GBE1 | -1.06
UGGUCUUAAAAUUAGAGUG against CALR3 | -2.01
UAUGGGCCGUGGACUCUCA against TPSAB1 | -0.127
AAGUCGAUCCAUAACAAUC against AK9 | 0.17
UCUUUAGGAAUGUAAAGCC against SKIV2L2 | 0.824
AUCUGUACAAAUCUCUUUG against ZNF140 | -0.593

Sequence | seed-corrected z-score
AUAGCUUCCACUUUAGCGG against KDM5A | -3.29
UUUUUCUUCACAGGUGUUU against HIST1H1D | -0.582
UUUCUCUGAAGUUAAGUCC against G0S2 | -0.192
UUUCAUCUCUCUUAGAUAC against AP3S1 | -0.346
UACGUGUUGAUUUGUCAGC against ANKZF1 | 0.382
UGCUUUAUUAUUAAUGGAC against PABPC3 | -0.79
UGCCCAUCCACAUUGUCCU against REXO1 | -0.116
UUGGGUCCGAGGAACAACU against ZNF469 | 0.678
UUACUAGCUCCGGUGGCAC against KCNK4 | -0.0516
UCAUAUACAGCAAACGGGC against RHOJ | -0.695
UCUUCUAUCUUGCACAUUG against NLRP9 | 0.587
AUAGGUGAGACGGAGGCUC against VASN | 0.00423
UGACAUAUGAGUUCGAUGG against ZCCHC17 | 0.589
UUCUGCCCAAGUACAAUGG against C16orf52 | -2.07
AUAUGGUCAAAUGAGUUAG against KIF3B | 1.67
UAUCUAAUUGAUGACAUGC against ETAA1 | 0.0808
UAUUCGUCAGCUCAAACUC against IQCH | -1.02
UUUGUGCUUAACUGGCUGG against RPL12 | -2.56
AAUGUUGUGAUUAAGUAAG against DFNB59 | -2.62
AAAGGAUCUCUCUGUAUUU against SNTN | 1.99
UCACAAAACACUUUGCCGU against LIMD1 | 0.194
UGAGCAAGGUCUCCAAUCC against SH3RF3 | -0.33
UCUUCGUCUGGGUCGUUUG against SIGLEC6 | -0.384

Sequence | seed-corrected z-score
UCCAUUACAAUCGACCUUU against PROK2 | -0.664
UUUCUUAAUGGUGGUGCCC against SLC7A7 | -0.929
AAACAGACCACCUCGUAGG against MTUS2-AS1 | 0.795
UUCAUUCUCUGCAAAAUCC against NSMCE1 | -0.305
AUUCUUAUCCCAGCGGAGC against PGM2L1 | 0.162
AACUUCUUCAAGGUAAUUG against PJA1 | 0.88
UCUUGAUACAGAUUCCAUC against RFX8 | 0.516
UUCGUUAGGUUUCCUUUCG against HIVEP2 | -0.393
UGGGUGUUCAUGACCUGCC against LMF1 | -2.6
UAUAGCUGAAUGGUCAUUG against KRTAP3-3 | -3.04
UUGUGAACAGUUGAGGUGC against OSBP2 | -0.0205
AAAGUGCCCAAAACGAUGG against ATP2B3 | 0.438
UUUUUAAUGCCUUAUAGUC against TTLL13P | 1.17
UCAGUAAUCAGCUUGAAUU against RPS3A | 2.45
AUAUUUCAAGGCAAGCUUC against DNAJC5 | 0.415
UAAGAUACUCGGGUUUCAC against ZADH2 | -0.425
UAAUCUUUAUUGUCACUAG against GRB7 | -0.659
AUAGUAAUUCCUGGUAAAG against CYBA | -3.24
UAUGUACUUCUGACAAGUC against RNF125 | 0.00921
UGUAUUUCCACGCGUGAGG against ZDHHC11 | -0.523
UCGCGGAUCUCCUUUGUGG against HMGN2P18 | -0.51
UACGAUCAUUGCACUGUCC against FBN1 | -0.21
UAGGGUGAGAAUAGACAGG against PEX11B | 0.764

Sequence | seed-corrected z-score
UUCUCAUCACUUGUAGCCU against ANKRD36C | 0.48
UAGGGAUUCCCUGUAGUUC against COLEC10 | 1.57
UGAACAUCCAGUUCUUCCC against CHERP | -1.4
UUUCGGCACUGCAAAGUCG against ATP10A | 0.235
AGAAUUCUGAGGGCGGAGC against UCN2 | -0.561
UCGAUAUCAACUUUUGCCG against CEP192 | -0.779
UACCAGAUGUCUUUUGUGC against IL33 | 0.0107
UAGGUCAGAAGCAACCUGC against C10orf111 | 2.42
UUUGUGCAUGCUGUCGUUC against TNIP2 | -0.335
UUAAGAGUGACUCAAUUUG against MGAT2 | -0.219
UUAUUGUUCUUUCGGAUCC against SELP | 0.564
UUUGUAGCAGGUACAGGCC against EPPK1 | -0.0968
UUUCCUGCACCCAUAAGUC against C11orf58 | -0.0639
UUUCGCAGUUGUAAGACCG against CROCCP3 | 0.0641
UAUUAGUCCCGGACGAAUG against SCAF8 | -0.115
UAGAUUUUAAACAUCCUUG against FAS | 0.417
UUCAUCACAACCUUCCGUG against TLR5 | 0.937
UUGAAGUUUUCAAUUGUGC against CYSLTR2 | -0.797
